MLL AF4-AF9 inh – inhibitors of AF4 peptide binding to AF9, primary screen, biochemical, AlphaScreen, biotin-AF4 peptide, FLAG-AF9, single point; Protein AF-9 (Homo sapiens), P42568; inhibition, % at 10 µM; 350,000 tested, 0.47% active; AID 651704, 2012;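 active = every replicate reaching a set inhibition limit, whatever the replicate mean, cut at about 25% in these data; inconclusive = mean inhibition reaches that limit but some replicates miss it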;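 also: 0% = plate neutral control median and 100% = total signal loss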
miR122 inh – miR-122 Renilla sensor signal increase in Huh7, primary screen, miR-122 inhibitor project, cell-based, single point, plate reader. Huh7 miR-122 Renilla luciferase sensor, 48 h; neutral wells = 0, positive control = 100. activation (reporter increase), % at 12.5 µM. 340,000 tested, 0.3% active. AID 602342, 2012;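 active = mean replicate activation score at least 90 and every replicate individually at or above 90; inconclusive = only one of the two criteria met; inactive = neither criterion met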;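 also: higher luciferase means less miR-122 activity so hits act as miR-122 inhibitors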
NSD2 HMT inh – NSD2 histone methyltransferase inhibitors, primary screen, biochemical, AlphaScreen, single concentration, set 2. Histone-lysine N-methyltransferase NSD2 (Homo sapiens), O96028. 310,000 tested, 0.54% active. NSD2 peptide methylation, 120 min. inhibition, % at 12.5 µM. AID 743445, 2014; in the data active = inhibition above about 50%
RAD52 inh – RAD52 DNA annealing inhibitors, primary screen, biochemical, FRET, single point, set 2; DNA repair protein RAD52 homolog (Homo sapiens), P43351; 360,000 tested, 0.46% active; inhibition, % at 18.7 µM; recombinant RAD52 DNA annealing, FRET fluorescence; AID 651710, 2012;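 active = every replicate showing at least 50% inhibition; inconclusive = mean inhibition at least 50% but not in every replicate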
Target sequence (P43351 whole entry, looked up): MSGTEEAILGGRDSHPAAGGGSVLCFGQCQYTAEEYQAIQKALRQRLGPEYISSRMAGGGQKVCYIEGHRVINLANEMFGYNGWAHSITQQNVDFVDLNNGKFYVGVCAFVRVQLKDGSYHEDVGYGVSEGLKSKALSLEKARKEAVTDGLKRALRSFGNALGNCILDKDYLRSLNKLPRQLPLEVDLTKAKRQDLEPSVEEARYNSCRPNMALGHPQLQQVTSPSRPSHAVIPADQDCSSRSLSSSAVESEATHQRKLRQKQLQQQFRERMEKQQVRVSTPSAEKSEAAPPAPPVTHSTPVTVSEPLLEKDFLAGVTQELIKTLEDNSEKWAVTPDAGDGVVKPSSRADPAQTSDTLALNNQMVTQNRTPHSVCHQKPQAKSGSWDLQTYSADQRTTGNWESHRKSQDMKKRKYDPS
CASP6 VEID inh – human caspase-6 inhibitors, primary screen, biochemical, VEID-R110 fluorescence, single point, set 2 | P55212 | purified caspase-6, Z-VEID-R110 cleavage fluorescence | inhibition, % at 12.5 µM | 350,000 tested, 0.53% active | AID 686996, 2013;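 active = mean inhibition across replicates at least about 35%, with every replicate also reaching that limit, limit read from the data; inconclusive = only one of the two criteria met; inactive = neither criterion met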;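 also: 0% = median of neutral control wells and 100% = no fluorescence left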
Target sequence (P55212 24-179 limits assumed): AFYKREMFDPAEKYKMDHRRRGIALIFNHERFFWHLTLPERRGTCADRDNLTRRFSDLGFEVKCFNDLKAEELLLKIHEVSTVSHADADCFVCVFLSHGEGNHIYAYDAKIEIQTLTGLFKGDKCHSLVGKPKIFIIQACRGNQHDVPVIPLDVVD
Target sequence (P55212 194-293 limits assumed): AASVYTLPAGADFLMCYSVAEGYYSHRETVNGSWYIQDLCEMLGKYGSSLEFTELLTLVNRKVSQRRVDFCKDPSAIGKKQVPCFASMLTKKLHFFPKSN
DNA binder FP – DNA-binding compounds via dye displacement, dose response, artefact control for RAD52 inhibitor project, biochemical, fluorescence polarization, cherry-pick. shares compounds with RAD52 inh. Salmon sperm DNA/acridine orange FP displacement. AC50, µM. 1,000 tested, 8% active;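 active = fitted half-maximal concentration for signal loss at or below twice the highest dose tested, in every separate run, actives reach about 64 µM in these data; inconclusive = runs disagree, or flat partial signal loss, or poor fit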
An asterisk follows results filed as active; i = inactive; ? = inconclusive; nt = no result shown; [ ] = dose if it differs, or a comment. In the library only some 1.5% were active in any assay of this set; here they are far more common.

SMILES | MLL AF4-AF9 inh | miR122 inh | NSD2 HMT inh | RAD52 inh | CASP6 VEID inh | DNA binder FP
CCOC(=O)N1CCC(NC(=O)CS(=O)Cc2nc(-c3ccc(CC)cc3)oc2C)CC1 (configuration not stated) | nt | nt | -6.3 | nt | nt | nt
CN1CCN(CCCNC(=O)c2ccc(/C=C3\Sc4ccccc4N(Cc4ccccc4F)C3=O)cc2)CC1 | 36.3* | nt | 7.0 | 89.9* | -175.4 | i
COc1ccc(/C=C2\Sc3ccc(C(=O)NCCN4CCCCCC4)cc3N(C)C2=O)cc1 | 13.6 | -7.3 | 0.3 | 55.6* | -5.6 | i
O=c1oc(-c2ccccc2Br)nc2ccccc12 | -1.9 | nt | -10.8 | 101.9* | 0.2 | i
O=C(Nc1ccc(F)cc1)N1C[C@@H]2[C@H](c3ccccc31)[C@H](CO)N2C(=O)Cc1ccncc1 | -5.8 | 12.2[16.7 µM] | nt | 5.0 | 1.6 | nt
CN(C)CCCNc1ccc(-c2n[nH]c(=O)c3ccccc23)cc1[N+](=O)[O-] | 10.0 | -3.8 | 48.0 | 66.4* | -49.3 | i
Cc1ccc(C(=O)CSc2nc(C)cc(=O)[nH]2)cc1 | nt | 0.4 | 0.4 | nt | nt | nt
COCCCNc1nc2nonc2nc1N1CCN2CCCC2C1 (configuration not stated) | -16.8 | 1.4 | -1.6 | -15.4 | 0.1 | nt
Cc1noc(C)c1S(=O)(=O)Nc1ccc2c(c1)C(=O)N([C@H](C)CO)C[C@H](C)[C@@H](CN(C)Cc1ccc(C(F)(F)F)cc1)OCCCC[C@H](C)O2 | 1.6 | -8.9[16.7 µM] | nt | 13.5 | 0.5 | nt
O=C([C@H]1N[C@H]2c3ccc(-c4ccccc4F)c(=O)n3C[C@H]2[C@@H]1CO)N1CCc2ccccc2C1 | -2.1 | nt | nt | -1.7 | 1.6 | nt
CCC(/C=C1\Sc2ccc(OC)cc2N1CCO)=C\c1sc2ccc(OC)cc2[n+]1CCO | 22.3 | -3.0 | 22.5 | 82.7* | -7.3 | i
CCN1CCN(c2cc(C)c3cc(NC(=S)NCCCOC)ccc3n2)CC1 | -2.2 | 12.1 | 13.4 | 61.4* | -48.6 | i
Cn1c(=O)c2c(nc(N3CCCC3)n2CC(O)CO)n(C)c1=O (configuration not stated) | nt | 1.5 | 0.0 | nt | nt | nt
CC1CCCCN1CCNC(=O)c1cc2c(-c3ccccc3F)nn(C)c2s1 (configuration not stated) | 0.5 | 11.8 | nt | 56.0* | 1.3 | i
C[C@@H]1CN([C@H](C)CO)C(=O)Cc2cc(NS(=O)(=O)c3ccc(Cl)cc3)ccc2O[C@@H]1CN(C)Cc1ccc(-c2ccccc2)cc1 | nt | -2.0[16.7 µM] | nt | nt | nt | nt
COc1cccc2sc3ccc(C#CC4(N)CCCCC4)cc3c(=O)c12 | 11.1 | nt | nt | 89.6* | -2.7 | i
Cc1sc2cc3c(c(C(=O)c4ccccc4)[n+]2c1C)-c1cccc2cccc-3c12 | 25.4* | nt | 24.7 | 102.8* | 8.0 | 61.1µM*
CC(=O)OCCc1c2ccccc2c(CCCN(C)C)c2ccccc12 | -0.6 | nt | 0.1 | 69.3* | -29.9 | i
Fc1ccc2c(c1)Sc1ccc(Cl)cc1CC2N1CCN(CCC2OCCO2)CC1 (configuration not stated) | 16.0 | nt | 11.2 | 81.2* | -18.6 | i
C[C@H]1CN([C@@H](C)CO)C(=O)c2c(c3ccccc3n2C)-c2ccccc2CO[C@H]1CN(C)Cc1ccccc1 | 3.6 | nt | nt | 20.8 | -3.1 | nt
CCOc1cccc(-c2cc(N3CCN(CCO)CC3)n3nccc3n2)c1 | 1.6 | 0.6 | -0.5 | 18.3 | -9.9 | nt
CC(C)NC(=O)N(C)C[C@@H]1Oc2ccc(NC(=O)C3CC3)cc2C(=O)N([C@H](C)CO)C[C@@H]1C | 1.1 | 1.8[16.7 µM] | nt | -2.6 | -0.2 | nt
CO[C@@H]1CN(C)C(=O)c2ccc(NC(=O)c3cc(C)on3)cc2OC[C@H](C)N(C(C)=O)C[C@@H]1C | -1.6 | 4.6[16.7 µM] | nt | -1.8 | -0.6 | nt
COC(=O)c1c(NC(=O)c2ccc(S(=O)(=O)N3CC(C)OC(C)C3)cc2)sc2c1CCN(C)C2 (configuration not stated) | -2.4 | 4.4 | -0.5 | 51.2* | -3.8 | i
COc1ccc2cc3[n+](cc2c1OC)CCc1cc2c(cc1-3)OCO2 | -1.4 | -3.8 | nt | 75.4* | 13.0 | i
SMILES | MLL AF4-AF9 inh | miR122 inh | NSD2 HMT inh | RAD52 inh | CASP6 VEID inh | DNA binder FP
O=C(CCn1nc(-c2ccc(Cl)cc2)ccc1=O)NCCCN1CCCCCC1 | nt | nt | 2.1 | 63.0* | -54.7 | i
CC1(C)Cc2c(c(N3CCCC3)nc3sc4c(N5CCN(CCO)CC5)ncnc4c23)CO1 | 2.1 | 1.4 | 14.2 | 57.8* | 4.6 | i
CC(C)OC(=O)c1ccc(NCc2cc(O)ccc2O)cc1 | 8.4 | 6.1 | 3.9 | 0.3 | -3.9 | nt
CO[C@@H]1CN(C)C(=O)c2cc(NS(=O)(=O)c3cn(C)cn3)ccc2OC[C@@H](C)N(C)C[C@@H]1C | nt | -11.1[16.7 µM] | nt | nt | nt | nt
C[C@@H](NC(=O)C[C@H]1CC[C@H](NC(=O)CN2CCOCC2)[C@H](CO)O1)c1ccccc1 | 1.6 | 7.0[16.7 µM] | nt | -9.3 | 0.8 | nt
Cc1cc(C)c2c(N)c3cccc(C)c3nc2n1 | -8.6 | nt | 8.5 | 78.4* | -1.8 | 32.2µM*
CN(C)CCCN=c1cc(-c2ccccc2)oc2ccc(Cl)cc12 | 10.0 | nt | 17.3 | 80.3* | -26.8 | 27.5µM*
C[C@@H]1CN([C@H](C)CO)C(=O)Cc2cc(NS(=O)(=O)c3cccs3)ccc2O[C@H]1CN(C)Cc1ccc2c(c1)OCO2 | 0.0 | 6.0[16.7 µM] | nt | -8.7 | 3.8 | nt
C[C@H]1CN([C@@H](C)CO)S(=O)(=O)c2ccc(C#CC3CCCC3)cc2O[C@H]1CN(C)C(=O)c1cccc(F)c1 | nt | -2.2[16.7 µM] | nt | nt | nt | nt
C[C@@H]1CN([C@@H](C)CO)S(=O)(=O)c2ccc(/C=C/c3ccccc3)cc2O[C@@H]1CN(C)C(=O)c1ccc2c(c1)OCO2 | 1.8 | -14.2[16.7 µM] | nt | 9.9 | -4.0 | nt
Cc1c(CCOC(=O)c2cc([N+](=O)[O-])cc([N+](=O)[O-])c2)sc[n+]1CC(=O)c1ccc(Br)cc1 | 11.0 | nt | 5.6 | 94.1* | 5.6 | i
CCn1c2ccccc2c2cc(CN3CCN(Cc4cc(OC)ccc4O)CC3)ccc21 | 0.1 | -3.5 | 23.5 | 54.1* | -1.7 | i
O=C1C(CSCc2ccccc2)NC(=S)N1c1ccccc1 (configuration not stated) | -2.6 | -2.8 | 5.3 | 56.0* | -6.4 | i
C[C@@H]1Cc2c(O)c(O)cc(O)c2C(=O)O1 | nt | -5.4 | nt | nt | nt | nt
COc1cc(S(=O)(=O)NC2CC(C)(C)NC(C)(C)C2)c(OC)cc1Cl | -3.4 | 2.0 | -0.2 | -2.7 | 3.8 | nt
COc1ccc2c(c1)c[n+](C)c1c3cc(OC)c(OC)cc3ccc21 | 2.8 | nt | 40.2 | 108.9* | -6.7 | 36.2µM*

Assay outcomes: PubChem BioAssay, Broad Institute
